T cruzi growth: inhibitors of T. cruzi proliferation | T. cruzi beta-gal in NIH3T3, GalScreen luminescence, 90 h | AID 624255 | inhibition, % at 8.34 µM | 77,000 compounds, 5.9% hits;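 active means mean inhibition above about 93%, with at least 55% of replicates each passing it, limit read from the data, passing the limit was not always enough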
C diff growth: C. difficile growth inhibition. AID 1259249. 86,000 compounds, 0.25% hits. growth activity, negative = inhibition, % at 16 µg/mL (by protocol). Clostridium difficile clinical isolate growth, OD600, 24 h; hits give low values;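 active means mean growth activity at or below -80% and every replicate also at or below -80%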;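 further: 0% = DMSO wells and -100% = levofloxacin 16 µg/mL wells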
Pf Dd2 inh: inhibitors of Plasmodium falciparum Dd2 growth; P. falciparum Dd2 growth, SYBR Green, 72 h; hits give low values; activity change, % at 10 µM; 94,000 compounds, 2.3% hits; AID 1159554; in the data active means activity change below about -80%
Starred values were filed as active, the others as inactive; x = no result given; ! = a repeat was not active. Only some compounds are listed: those with a hit (about 6.7% of all), similar ones and a draw of the others.

SMILES	T cruzi growth	C diff growth	Pf Dd2 inh
COc1cccc(NC(=O)N2[C@@H]3CNC[C@H]2C3c2ccc(/C=C/c3ccccc3)cc2)c1 (stereo partly specified)	x	-98*!	-20
C[C@@H]1CCCCO[C@H](CN(C)C(=O)Nc2ccc(C(F)(F)F)cc2)[C@@H](C)CN([C@H](C)CO)C(=O)c2cc(NS(=O)(=O)c3ccccc3)ccc2O1	82	-5	-52
CN(C)CC(=O)Nc1ccc2c(c1)[C@@H]1C[C@H](CC(=O)NCc3cc(F)ccc3F)O[C@@H](CO)[C@@H]1O2	4	x	5
COc1ccc(NC(=O)Nc2ccc3c(c2)C(=O)N([C@@H](C)CO)C[C@H](C)[C@H](CN(C)S(=O)(=O)c2ccc(OC)cc2)OCCCC[C@@H](C)O3)cc1	43	4	-88*
C[C@@H]1CN([C@@H](C)CO)S(=O)(=O)c2ccc(C3=CCCCC3)cc2O[C@H]1CN(C)C(=O)C1CCC1	28	2	-34
COc1ccc2c3c(n(C)c2c1)[C@@H](CO)N(Cc1ccccc1OC)CC31CCN(C(=O)C2CC2)CC1	x	6	-83*
C[C@H](O)C#Cc1ccc2c(c1)O[C@H](CN(C)C(=O)CC1CC1)[C@H](C)CN([C@@H](C)CO)S2(=O)=O	15	0	x
COc1ccc2c3c([nH]c2c1)[C@@H](CO)N(Cc1ccccc1Cl)CC31CCN(C(=O)C2CC2)CC1	x	7	-87*
Cc1noc(C)c1S(=O)(=O)N(C)C[C@@H]1OCCCC[C@@H](C)Oc2ccc(NC(=O)Nc3ccccc3)cc2C(=O)N([C@H](C)CO)C[C@H]1C	x	14	-83*
C[C@H]1CN([C@@H](C)CO)C(=O)c2cccc(NS(=O)(=O)c3cn(C)cn3)c2O[C@H]1CN(C)S(=O)(=O)c1cccs1	6	-1	29
CC(=O)N(C)C[C@H]1Oc2cc(C#CCC(C)C)ccc2S(=O)(=O)N([C@@H](C)CO)C[C@@H]1C	70	-6	-19
COc1ccc(S(=O)(=O)N(C)C[C@@H]2OCCCC[C@@H](C)Oc3ccc(N(C)C)cc3C(=O)N([C@@H](C)CO)C[C@H]2C)cc1	5	-1	-36
COc1ccc(NC(=O)N(C)C[C@@H]2Oc3ccc(NC(=O)CCN4CCOCC4)cc3CC(=O)N([C@H](C)CO)C[C@@H]2C)cc1	x	3	-2
C[C@H](CO)N1C[C@H](C)[C@@H](CN(C)Cc2cccc(F)c2)Oc2ncc(C3=CCCC3)cc2C1=O	96	4	-26
O=C(Nc1cccc(F)c1)N1CCCCN2[C@@H](CO)[C@@H](c3ccc(C#CC4CC4)cc3)[C@@H]2C1	70	18	-5
C[C@@H]1CN([C@@H](C)CO)C(=O)Cc2cc(NC(=O)Cn3cnnn3)ccc2O[C@H]1CN(C)S(=O)(=O)c1cccs1	31	-6	-8
CN(C)C(=O)c1cccc(-c2cccc(-c3nc(C(=O)NC4CCCCC4)cc4c3[C@@H](CCO)N([S@](=O)C(C)(C)C)C4)c2)c1	59	x	-87*
O=C(C[C@@H]1CC[C@@H]2[C@H](COC[C@H](O)CN2Cc2ccc(Cl)cc2)O1)NCc1ccccc1Cl	88	-5	-2
O=C(C[C@H]1CC[C@H]2[C@@H](COC[C@@H](O)CN2C(=O)Nc2ccc(Cl)c(Cl)c2)O1)NCc1ccccc1	-4	x	1
CCCN1CCC2(CC1)CN(Cc1ccccc1OC)[C@H](CO)c1c2c2ccc(OC)cc2n1C	x	9	-92*
C[C@H](CO)N1C[C@H](C)[C@H](CN(C)S(=O)(=O)c2ccccc2)Oc2cc(C#Cc3ccncc3)ccc2S1(=O)=O	50	3	-80
N#C[C@@H]1[C@@H](c2ccc(C3=CCCCC3)cc2)[C@H](CO)N1C(=O)NC1CCCC1	x	4	-80
C[C@@H]1CN([C@@H](C)CO)C(=O)c2ccccc2-c2ccccc2CO[C@H]1CN(C)C(=O)Nc1cccc(Cl)c1Cl	x	-10	-95*
Cc1noc(C)c1NC(=O)N(C)C[C@@H]1Oc2ccc(NC(=O)CCCCCC(=O)Nc3ccccc3N)cc2CC(=O)N([C@H](C)CO)C[C@@H]1C	16	-4	18
COc1ccccc1C(=O)Nc1ccc2c(c1)OC[C@@H](C)N(CC1CC1)C[C@@H](C)[C@H](OC)CN(C)C2=O	35	x	x
SMILES	T cruzi growth	C diff growth	Pf Dd2 inh
O=C/C=C/c1ccc(-c2ccccc2)cc1	x	7	x
COc1cccc(S(=O)(=O)N2CCCCN3[C@H](C2)[C@H](c2ccc(C#CC4CC4)cc2)[C@@H]3CO)c1	72	34	-22
Cc1ccc(S(=O)(=O)N(C)C[C@H]2Oc3cc(C#Cc4ccncc4)ccc3S(=O)(=O)N([C@@H](C)CO)C[C@H]2C)cc1	71	-2	-82*
COc1ccc(S(=O)(=O)Nc2ccc3c(c2)C(=O)N([C@@H](C)CO)C[C@H](C)[C@@H](CN(C)S(=O)(=O)c2ccc(C)cc2)OCCCC[C@H](C)O3)cc1	x	x	-83*
O=C(NC1CCCCC1)N1CC(=O)N2[C@H](C1)[C@@H](c1ccc(-c3cccc(F)c3)cc1)[C@@H]2CO	x	-11	4
COc1ccc(S(=O)(=O)N(C)C[C@H]2OCCCC[C@@H](C)Oc3ccc(N(C)C)cc3C(=O)N([C@H](C)CO)C[C@@H]2C)cc1	36	-2	-83*!
Cc1cccc(-c2ccc(C3[C@@H]4CN(C(=O)Nc5ccc(F)cc5)C[C@H]3N4)cc2)c1 (stereo partly specified)	x	-91*!	-13
COCC#Cc1ccc2c(c1)O[C@H](CN(C)S(=O)(=O)c1cccc(OC)c1)[C@@H](C)CN([C@@H](C)CO)S2(=O)=O	58	2	-41
CNC(=O)C[C@H]1CC[C@@H]2[C@H](COc3ccc(NC(=O)Nc4ccc(Cl)cc4)cc3C(=O)N2C)O1	24	3	-7
C[C@H](CO)N1C[C@H](C)[C@@H](CN(C)CC2CC2)Oc2ccc(NC(=O)Nc3cccc4ccccc34)cc2CC1=O	16	13	-86*
Cc1noc(C)c1S(=O)(=O)Nc1ccc2c(c1)CC(=O)N([C@@H](C)CO)C[C@@H](C)[C@@H](CN(C)C(=O)NC(C)C)O2	35	1	-6
C/C=C/c1ccc2c(c1)O[C@H](CN(C)S(C)(=O)=O)[C@@H](C)CN([C@H](C)CO)S2(=O)=O	-11	3	4
OC(CSc1ccccn1)CC(O)c1ccccc1 (stereo unspecified)	x	-1	x

Screening results from PubChem BioAssay.
